HttQ103 aggreg: mutant huntingtin aggregation inhibition | PC12 HttQ103-GFP aggregates, Acumen cytometry, 40 h | Potency, µM (series often up to 46.1 µM), for the others: at the top dose activity change, negative = inhibition, most hits filed as inhibitors | actives 1.1% (n = 220,000) | AID 1688; active = well fitted curve in the direction sought with a large enough effect; inconclusive = small, poorly fitted or top-dose-only effect, or another doubt; inactive = no such curve, though single readings can be large; an effect the other way counts as inactive or inconclusive; note: % is set by controls: 0 for no effect and ±100 for the full control effect; nearly all actives have a fitted effect of over 60% in size
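Multiplexed with ATP-based cell death, this channel scores GFP aggregates in PC12 cells expressing inducible HTTex1-Q103-GFP. Induction used 100 nM tebufenozide; compounds were tested in concentration series.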
LMNA splice mod: changes lamin A minigene splicing in HeLa cells; HeLa LMNA splicing GFP/RFP minigene ratio, 48 h; Potency, µM (doses to about 46.1 µM), without a hit: top-dose ratio change, negative = inhibition, most hits filed as inhibitors; actives 0.01% (n = 200,000); active = well fitted inhibition curve with a large enough effect in the signal ratio, with a control signal flat, not every such curve was filed as active; inconclusive = small, poorly fitted or top-dose-only effect, or effect the other way, or a change in a side signal; the % refers to the signal ratio; note: % is set by controls: 0 for no effect and ±100 for the full control effect
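Read-out is the ratio of GFP to DsRed2 object intensity, acquired by 488 nm laser-scanning cytometry on HeLa lamin A-EGFP minigene reporter cells. Compound incubation 48 hrs at 37 °C in Opti-MEM with 2% FBS; DMSO 0.5% final.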
HTT cytoprotect: protects HTT-Q103 PC12 cells, measured by ATP. PC12 HTT-Q103 induced, cytoprotection, ATP luminescence, 40 h. Potency, µM (series often up to 56.4 µM), for inactives: cytoprotection (ATP increase), usual class: activators. actives 0.14% (n = 230,000); active = well fitted curve in the direction sought with a large enough effect; inconclusive = small, poorly fitted or top-dose-only effect, or another doubt; inactive = no such curve, though single readings can be large; an effect the other way counts as inactive or inconclusive; note: % of control where 0% means no effect; nearly all actives have a fitted effect of over 45% in size
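ATP quantification (ATPlite) reports survival of PC12 cells in which tebufenozide, 100 nM final, switches on Htt exon 1 with 103 glutamines linked to GFP; compounds are titrated.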
HPGD inh: inhibitors of human 15-hydroxyprostaglandin dehydrogenase (HPGD); AID 894; purified HPGD, NADH fluorescence kinetic, PGE2 substrate; actives 4.3% (n = 150,000); Potency, µM, for the others: at the highest dose activity change, negative = inhibition, usual class: inhibitors; P15428; note: % is set by controls: 0 for no effect and ±100 for the full control effect
Target sequence (P15428 whole entry, looked up): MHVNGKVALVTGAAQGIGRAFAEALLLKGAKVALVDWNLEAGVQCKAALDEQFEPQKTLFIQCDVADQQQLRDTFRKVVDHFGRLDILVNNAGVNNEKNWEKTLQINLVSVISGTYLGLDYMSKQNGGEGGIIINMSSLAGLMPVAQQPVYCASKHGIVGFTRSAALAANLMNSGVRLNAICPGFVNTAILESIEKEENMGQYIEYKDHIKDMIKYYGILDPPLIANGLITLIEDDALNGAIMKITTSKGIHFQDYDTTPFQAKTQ
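NADH formation kinetics: reaction with 30 uM PGE2 and 1 mM NAD+ (final), 20 nM enzyme, Tris-HCl pH 8 with Tween 20, after 15 min compound preincubation at room temperature. Fluorescence change, last versus first of five reads.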
ALDH1A1 block: blocks purified human ALDH1A1 activity | P00352 | Purified ALDH1A1, NADH fluorescence, propionaldehyde substrate | Potency, µM (highest dose often 75.3 µM), inactives show at the top dose activity, negative = inhibition, usual class: inhibitors | actives 7.3% (n = 220,000) | AID 1030;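 note: plate controls were no enzyme wells and a reference inhibitor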
JMJD2E inh: inhibitors of human JMJD2E histone demethylase; B2RXH2; JMJD2E catalytic domain, FDH-coupled NADH fluorescence (FDH is formaldehyde dehydrogenase); Potency, µM (doses to about 57.1 µM), for the others: at the top dose activity change, negative = inhibition, most hits filed as inhibitors; actives 1.6% (n = 230,000); AID 2147;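 note: 0% = wells with enzyme and -100% = buffer wells without enzyme; nearly all actives have a fitted effect of over 50% in size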
Target sequence (B2RXH2 1-337 limits assumed): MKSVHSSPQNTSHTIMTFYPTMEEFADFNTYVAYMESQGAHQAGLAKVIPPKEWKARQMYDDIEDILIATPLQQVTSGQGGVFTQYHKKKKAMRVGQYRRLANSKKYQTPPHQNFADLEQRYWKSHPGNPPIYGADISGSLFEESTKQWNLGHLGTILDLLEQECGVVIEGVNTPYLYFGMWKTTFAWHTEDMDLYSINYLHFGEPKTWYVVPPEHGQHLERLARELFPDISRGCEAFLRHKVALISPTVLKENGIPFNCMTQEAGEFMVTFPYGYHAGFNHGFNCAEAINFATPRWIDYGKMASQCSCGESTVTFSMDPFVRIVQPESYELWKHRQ
Starred values were filed as active, the others as inactive; u = inconclusive; x = no result given; ! = not confirmed by another sample; [ ] = dose if it differs, or a comment. Hits are enriched below; roughly 9.2% of the tested compounds scored in any of these assays. Unless noted, calls come from the whole dose curve; as a rule, active = well fitted inhibition curve with a large enough effect (not every such curve was filed as active); inconclusive = small, poorly fitted or top-dose-only effect, or another doubt; inactive = no such curve, though single readings can be large or run the other way. Potency is the fitted concentration of half-maximal effect.

SMILES	HttQ103 aggreg	LMNA splice mod	HTT cytoprotect	HPGD inh	ALDH1A1 block	JMJD2E inh
O=C(COc1ccc(F)cc1)Nc1nnc(SCc2cc(=O)n3ccccc3n2)s1	x	-7%[46 µM]	x	x	x	x
CCOC(=O)c1ccc(NC(=O)c2c(NC(=O)CCC(=O)O)sc3c2CCCCC3)cc1	-7%[9.22 µM]	x	-22%[10 µM]	x	16µM*	-6%
S=C(Nc1ccc2nsnc2c1)N1CCCC1	-18%[9.22 µM]	-21%[46 µM]	-4%[10 µM]	x	25µM*	u
COc1cc2c(cc1OC)C(c1ccc(-c3cc(Cl)ccc3Cl)o1)=NCC2	5%	u	-52%[10 µM]	16µM*	u	u
O=CN1CC(=O)N(c2ccccc2)c2c([nH]c3ccccc23)C1	15%	10%[0.0737 µM]	26%	22µM*	u	-4%
COC(=O)c1c(-c2cccs2)csc1NC(=O)c1ccc(Cl)cc1	x	13%[46 µM]	x	x	x	x
O=C(NNC(=S)Nc1cccc(C(F)(F)F)c1)c1ccc(Cl)cc1Cl	11µM*	u	5%[10 µM]	-15%	20µM*	-10%
CN(C)c1nccc(N(Cc2ccccc2)Cc2ccccc2)c1C#N	-28%	u	-13%	-11%	-6%	u
Cc1ccc(O)c(C(=O)c2cnc3c(c2)c(-c2ccc(F)cc2)c(C#N)c(=O)n3C)c1	13%	12%[46 µM]	12%	x	-4%	-3%
C=CCSC1=NNC(c2ccc(C(C)(C)C)cc2)=NN1	-2%[9.22 µM]	x	-11%[10 µM]	x	x	-4%
CC(C)N(Cc1nc(-c2ccccc2)no1)C(=O)CN(C)S(=O)(=O)c1ccc(Br)cc1	0%	u	-4%	x	-2%	5%
COc1ccccc1NC(=O)Cn1cnc2c(nnn2-c2ccc(C)cc2)c1=O	7%[9.22 µM]	14%[46 µM]	-5%	x	8%	-7%
CCc1ccc(NC2CC(=O)N(CCc3ccc(OC)c(OC)c3)C2=O)cc1 (stereo unspecified)	-14%	u	x	x	3.2µM*	u
CCN(CC)C(=O)CC(c1cc(OC)c(OC)c(OC)c1)c1c(OC)cc(OC)c2c(-c3ccccc3)cc(=O)oc12 (stereo unspecified)	23%[9.22 µM]	x	0%[10 µM]	x	x	-4%
COCCn1c(N)c(C(=O)NS(=O)(=O)c2ccc(C)cc2)c(=O)[nH]c1=O	17%	x	-30%[10 µM]	x	16µM*	-1%
Cc1no[n+]([O-])c1COc1ccc(/C=C(\C#N)C(N)=O)cc1	19%	20%	5%[10 µM]	-18%	10µM*	5%
O=C(O)C1CCCN1C(=O)Nc1ccccc1 (stereo unspecified)	1.1µM*	0%	1%[0.074 µM]	-18%	-9%	-1%
O=C(c1cccc(F)c1)N1CCN(C(=O)c2nn3cccnc3c2Cl)CC1	-6%	6%	7%[10 µM]	-18%	20µM*	-10%
CC1CCC(C(=O)O)NC1c1ccc(-c2ccco2)cc1 (stereo unspecified)	x	x	-5%[10 µM]	x	2%[13.5 µM]	x
Cc1cccc2[nH]c3c(N4CCC5(CC4)OCCO5)ncnc3c12	22µM*	u	-55%	u	u	u
O=[N+]([O-])c1cccc(NC(=S)NCCc2ccccc2)c1	4%	u	-17%[1.9 µM]	7.9µM*	-1%	0%
O=C(O)[C@@H]1C[C@H](C(=O)O)N1	x	u	x	-15%	-12%	-22%
COc1ccccc1C(=O)NC(=S)Nc1cc(C(=O)O)ccc1C	-14%	x	-42%	x	14µM*	2%
CCC/C(=N/NC(=O)c1ccc2c(c1)OCO2)c1cccs1	-1%	-2%	x	16µM*	u	-2%
CCOc1ccc(C2=NNC(c3cccs3)=Nc3ccc(OCC)cc32)cc1	-1%	-14%	-13%	-10%	33%	-6%
SMILES	HttQ103 aggreg	LMNA splice mod	HTT cytoprotect	HPGD inh	ALDH1A1 block	JMJD2E inh
O=S1(=O)c2ccccc2N=NN1Cc1ccc(Cl)c(Cl)c1	20%	10%	-24%	5.6µM*	2.5µM*	-4%
N#Cc1ccccc1CN1C(=O)S/C(=C/c2cccn2-c2ccc(C(=O)O)cc2)C1=O	-25%	11%	-2%	28µM*	0.5µM*	6%
O=C(CNC(=O)c1ccco1)OCc1cccc(Cl)c1	22%	3%	-8%	-3%	-14%	u
N#Cc1nc(-c2ccc(COc3ccccc3)o2)oc1NCc1cccnc1	x	-5%[46 µM]	x	x	x	x
O=[N+]([O-])C(=C1Nc2ccccc2N1)/C(Cl)=C(/Cl)Br	11%	4%	x	-7%	24µM*	u
COc1cccc(C(=O)C(C#N)=C(SC)SC)c1	4%[9.22 µM]	x	-34%[10 µM]	x	7.1µM*	1%
O=C(COc1ccc(S(=O)(=O)NC2CCCCC2)cc1Cl)NCc1ccc2c(c1)OCO2	-26%	u	-15%	-21%	-4%	-10%
N#Cc1ccc(CN2CC[C@@]3(CCCN(C(=O)c4ccco4)C3)C2)cc1	x	x	19%	-3%	14µM*	x
Nc1c(C(=O)C2CC2)sc2nc(-c3ccccc3)cc(C(F)(F)F)c12	-29%	-5%	7%[10 µM]	28µM*	u	-8%
c1ccc2c(c1)CCC[C@H]2C1=NCCN1	x	x	14%[1.9 µM]	x	x	x
N=c1nc(N)nc(N)n1-c1ccc(S(N)(=O)=O)cc1	x	x	1%[10 µM]	3%	10%[13.5 µM]	x
O=C1/C(=C\c2ccc(-c3ccccc3Cl)o2)SC(=S)N1CC1CCCO1 (stereo unspecified)	20%	-7%	5%	-19%	1.4µM*	16%
Cc1ccc(CNC(=O)c2cc3c(-c4ccc(Cl)cc4)nn(C)c3s2)o1	8.9µM*	12%	-24%	u	u	u
CC(=O)C1=C(C)NC(SCC(=O)c2ccc(C)cc2)=C(C#N)C1c1ccco1 (stereo unspecified)	-4%	-5%	-10%	28µM*	10µM*	-5%
COc1ccccc1C1=NNC(=NCc2ccccc2)SC1	-11%	-9%[46 µM]	5%	x	u	u
COc1cc(C(=O)CSc2nncn2C)cc(OC)c1OC	-9%[9.22 µM]	7%	1%	-20%	13µM*	u
Cc1ccccc1OCC(=O)NN1C(=O)C2C3C=CC(O3)C2C1=O (stereo unspecified)	5%	6%[46 µM]	8%[10 µM]	x	8.9µM*	-2%
O=C(Cc1nc2ccccc2[nH]1)c1ccc([N+](=O)[O-])cc1	1%[9.22 µM]	x	-6%[10 µM]	x	18µM*	u
Oc1cccc(C(=S)N2CCN(Cc3ccccc3)CC2)c1	-6%	-3%	9%[0.074 µM]	14µM*	11µM*	2%

Bioassay records deposited in PubChem BioAssay by National Center for Advancing Translational Sciences (NCATS).
